In PubChem BioAssay AID1224921 (Broad Institute, 2016) one finds max activity data, which are given here for 58 compounds.

SMILES strings stand for the structures. Among all 1,400 compounds or so, about 350 (25%) were called active. Inconclusive results (about 2%) are left out. No rule for the calls is given here. A selection follows. Measured potencies and affinities stand elsewhere.

A short description of this assay: C. difficile growth inhibition, confirmation, 4-point retest (AID 1224921).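 Also: plate controls were DMSO wells for no effect and levofloxacin 16 µg/mL wells for full effect.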 The settings on record: Clostridioides difficile clinical isolate growth, OD600, 24 h, stronger effect = lower value; at 30 µM unless noted.
In the case of `CO[C@H]1CN(C)C(=O)c2cc(NC(=O)Nc3cccc(F)c3)ccc2OC[C@@H](C)N(C)C[C@@H]1C`, the max activity is -17.5% (inactive).
Consider `CO[C@@H]1CN(C)C(=O)c2cc(NS(=O)(=O)c3ccccc3C)ccc2OC[C@@H](C)N(C)C[C@H]1C`, for which the max activity is -6.93% [at 1.95 µM] (inactive).
Take `CCC(=O)N[C@H]1CC[C@H](CC(=O)NCCN2CCCCC2)O[C@@H]1CO`: the max activity is 25.2% (inactive).
`Cc1ccccc1-c1ccc2c(c1)O[C@H](CN(C)Cc1ccncc1)[C@H](C)CN([C@@H](C)CO)S2(=O)=O`: the max activity is 25.3% (inactive).
Take `O=C(C[C@H]1CC[C@H]2[C@@H](COC[C@H](O)CN2S(=O)(=O)c2ccccc2)O1)NCc1ccc(-c2ccccc2)cc1`: the max activity is 41.2% (inactive).
The value for `O=C(C[C@@H]1CC[C@@H]2[C@H](COC[C@@H](O)CN2S(=O)(=O)c2ccccc2)O1)NCc1ccc(-c2ccccc2)cc1` was 25.5% (inactive); that for `CC(C)CC#Cc1ccc2c(c1)O[C@@H](CN(C)Cc1cccnc1)[C@H](C)CN([C@H](C)CO)S2(=O)=O` was 41.5% [at 8 µM] (inactive).
With `CC(C)CC#Cc1ccc2c(c1)O[C@H](CN(C)Cc1ccccc1F)[C@H](C)CN([C@@H](C)CO)S2(=O)=O`, the max activity is 23.7% [at 8 µM] (inactive).
The value for `CO[C@@H]1CN(C)C(=O)c2ccc(NC(=O)c3ccccn3)cc2OC[C@@H](C)N(C(=O)C2CCC2)C[C@H]1C` was -10.9% [at 23.5 µM] (inactive).
For `CC(C)C(=O)Nc1ccc2c(c1)C(=O)N(C)[C@H]1CC[C@@H](CC(=O)NCc3ccccc3F)O[C@H]1CO2`, the max activity is -11.1% [at 1.95 µM] (inactive).
For the compound `C[C@@H]1CN([C@@H](C)CO)S(=O)(=O)c2ccc(C#CC3CCCC3)cc2O[C@H]1CN(C)Cc1cccnc1`, the max activity is 15.4% (inactive).
Regarding `O=C(N[C@@H]1C=C[C@@H](CC(=O)N2CCc3ccccc3C2)O[C@@H]1CO)C1CC1`, the max activity is 15.1% (inactive).
The value for `CC(C)CC#Cc1ccc2c(c1)O[C@H](CN(C)Cc1ccc3c(c1)OCO3)[C@H](C)CN([C@@H](C)CO)S2(=O)=O` was 27.5% (inactive).
As to `O=C(C[C@H]1C[C@@H]2c3cc(NC(=O)Nc4ccc(C(F)(F)F)cc4)ccc3O[C@@H]2[C@H](CO)O1)NCc1ccc(Cl)cc1`, the max activity was 21.4% (inactive).
Then `CCCC(=O)Nc1ccc2c(c1)OC[C@H](C)N(CCc1ccccc1)C[C@H](C)[C@@H](OC)CN(C)C2=O`, with 22% (inactive); and `C[C@H]1CN([C@@H](C)CO)C(=O)c2cccc(NC(=O)c3ccc(-c4nccs4)cc3)c2O[C@@H]1CN(C)C(=O)Nc1ccc(C(F)(F)F)cc1`, with 20.3% [at 8 µM] (inactive); and `COc1ccccc1CNC(=O)C[C@H]1C[C@@H]2c3cc(NC(=O)NC4CCCC4)ccc3O[C@@H]2[C@H](CO)O1`, with -8.77% [at 2.1 µM] (inactive).
In the case of `C[C@@H]1CN([C@H](C)CO)C(=O)c2c(c3ccccc3n2C)-c2ccccc2CO[C@@H]1CN(C)Cc1ccncc1`, the max activity is 24.2% [at 35 µM] (inactive).
Take `CCC(CO)Oc1cc(NCc2ccccc2)c2ncn(C(C)C)c2c1` (stereo not drawn): the max activity was -5.47% [at 8 µM] (inactive).
The value for `CCS(=O)(=O)Nc1ccc2c(c1)C(=O)N(C)C[C@H](OC)[C@H](C)CN(CC1CCCC1)[C@@H](C)CO2` was 11.3% (inactive); that for `CC(C)=CCN(C(=O)C#Cc1ccccc1)[C@H](CO)c1ccccc1` was 14.2% [at 1.95 µM] (inactive).
Turning to `C[C@H](CO)N1C[C@H](C)[C@H](CN(C)Cc2ccc(C(F)(F)F)cc2)OCCCC[C@H](C)Oc2ccc(NS(C)(=O)=O)cc2C1=O`, the max activity was 5.77% [at 1.95 µM] (inactive).
Turning to `CCCC#Cc1ccc2c(c1)O[C@@H](CN(C)Cc1ccncc1)[C@H](C)CN([C@@H](C)CO)S2(=O)=O`, the max activity is -9.09% [at 1.95 µM] (inactive).
For `CO[C@@H]1CN(C)C(=O)c2ccc(NC(=O)c3nc4ccccc4s3)cc2OC[C@H](C)N(Cc2cccnc2)C[C@H]1C`, the max activity was 25.4% (inactive).
Take `CCCC(O)C#Cc1cnc2c(c1)C(=O)N([C@H](C)CO)C[C@H](C)[C@H](CN(C)Cc1ccncc1)O2` (stereo partly drawn): the max activity was 12% (inactive).
Turning to `C[C@H](CO)N1C[C@H](C)[C@H](CN(C)C(=O)c2cccc(F)c2)Oc2ncc(C3=CCCCC3)cc2C1=O`, the max activity is -6.68% [at 8 µM] (inactive).
As to `C[C@@H]1CN([C@H](C)CO)C(=O)c2c(c3ccccc3n2C)-c2ccccc2CO[C@@H]1CN(C)S(=O)(=O)CC(F)(F)F`, the max activity is 28.3% (inactive).
In the case of `Cc1ccccc1S(=O)(=O)NCC[C@@H]1CC[C@@H](NC(=O)Nc2cccc(Cl)c2)[C@@H](CO)O1`, the max activity is 23.9% (inactive).
Consider `C[C@H]1CN([C@@H](C)CO)C(=O)Cc2cc(NS(C)(=O)=O)ccc2O[C@@H]1CN(C)Cc1ccccc1`, for which the max activity was 11.3% (inactive).
Turning to `COCC(=O)Nc1ccc2c(c1)OC[C@@H](C)N(Cc1cncnc1)C[C@H](C)[C@@H](OC)CN(C)C2=O`, the max activity is -8.05% [at 1.95 µM] (inactive).
With `C[C@H](CO)N1C[C@H](C)[C@H](CN(C)S(=O)(=O)c2ccsc2)OCc2ccccc2-c2ccccc2C1=O`, the max activity is -12.1% [at 0.5 µM] (inactive).
With `C[C@H](O)C#Cc1ccc2c(c1)O[C@H](CN(C)CC1CCCCC1)[C@H](C)CN([C@H](C)CO)S2(=O)=O`, the max activity is 20.7% (inactive).
The value for `C[C@H]1CN([C@@H](C)CO)C(=O)c2cc(NC(=O)Cc3ccccc3)ccc2O[C@@H]1CN(C)C(=O)Nc1ccccc1` was -13.4% [at 0.5 µM] (inactive).
With `C[C@H](NC(=O)C[C@H]1C=C[C@@H](NC(=O)CN2CCOCC2)[C@H](CO)O1)c1ccccc1`, the max activity is -8.28% [at 8 µM] (inactive).
Turning to `C/C=C/c1cnc2c(c1)C(=O)N([C@H](C)CO)C[C@@H](C)[C@@H](CN(C)Cc1ccc(F)cc1)O2`, the max activity is -15% [at 0.5 µM] (inactive).
Then `COc1ccccc1S(=O)(=O)N[C@H]1C=C[C@@H](CC(=O)N2CCCCC2)O[C@@H]1CO`, with -9.97% [at 8 µM] (inactive); and `CO[C@@H]1CN(C)C(=O)c2ccc(NC(=O)c3ccccc3F)cc2OC[C@H](C)N(CC2CC2)C[C@@H]1C`, with -12.3% [at 8 µM] (inactive); and `CCCC#Cc1ccc2c(c1)O[C@H](CN(C)Cc1cccnc1)[C@@H](C)CN([C@@H](C)CO)S2(=O)=O`, with 13.7% [at 8 µM] (inactive).
For the compound `CCCNC(=O)N1C[C@H](C)[C@H](OC)CN(C)C(=O)c2cc(NC(C)=O)ccc2OC[C@H]1C`, the max activity is 4.83% [at 8 µM] (inactive).
For `CC(=O)N(C)C[C@@H]1Oc2ncc(C#Cc3ccc(F)cc3)cc2C(=O)N([C@@H](C)CO)C[C@@H]1C`, the max activity is 32.1% (inactive).
The value for `C/C=C/c1ccc2c(c1)O[C@H](CN(C)C(=O)Cc1ccncc1)[C@@H](C)CN([C@H](C)CO)S2(=O)=O` was -10.9% [at 8 µM] (inactive).
The value for `CCCN1C[C@@H](C)[C@@H](OC)CN(C)C(=O)c2cc(NC(=O)c3cccc(OC)c3)ccc2OC[C@@H]1C` was -16.1% [at 1.95 µM] (inactive).
Then `COc1ccccc1C#Cc1ccc2c(c1)O[C@H](CN(C)Cc1cccnc1)[C@H](C)CN([C@@H](C)CO)S2(=O)=O`, with 25.3% (inactive).
In the case of `Cc1ccccc1-c1ccc2c(c1)O[C@@H](CN(C)Cc1ccncc1)[C@@H](C)CN([C@H](C)CO)S2(=O)=O`, the max activity is 49.5% (inactive).
Then `CO[C@H]1CN(C)C(=O)c2ccc(NC(=O)C3CC3)cc2OC[C@H](C)N(Cc2cncnc2)C[C@H]1C`, with -10.1% [at 1.95 µM] (inactive); and `CO[C@H]1CN(C)C(=O)c2ccc(NC(=O)Nc3ccccc3)cc2OC[C@@H](C)NC[C@H]1C`, with -11.9% (inactive); and `CO[C@H]1CN(C)C(=O)c2ccc(NC(=O)Nc3ccccc3)cc2OC[C@H](C)NC[C@H]1C`, with -20.9% [at 8 µM] (inactive).
Regarding `CO[C@@H]1CN(C)C(=O)c2ccc(NC(=O)Nc3ccccc3)cc2OC[C@H](C)NC[C@@H]1C`, the max activity was -13.5% [at 8 µM] (inactive).
In the case of `CO[C@@H]1CN(C)C(=O)c2ccc(NC(=O)c3nc4ccccc4s3)cc2OC[C@@H](C)N(Cc2ccncc2)C[C@@H]1C`, the max activity was 23.4% (inactive).
On to `CO[C@@H]1CN(C)C(=O)c2ccc(NC(=O)Nc3ccccc3)cc2OC[C@H](C)NC[C@H]1C`, for which the max activity was -11.5% [at 0.5 µM] (inactive).
The value for `CO[C@@H]1CN(C)C(=O)c2ccc(NC(=O)c3nc4ccccc4s3)cc2OC[C@H](C)N(Cc2ccncc2)C[C@@H]1C` was 26.2% (inactive); that for `COc1ccccc1S(=O)(=O)N[C@H]1C=C[C@H](CC(=O)N2CCCCC2)O[C@@H]1CO` was -11.2% [at 1.95 µM] (inactive); that for `C[C@H](NC(=O)C[C@@H]1C[C@@H]2c3cc(NC(=O)NC4CCCCC4)ccc3O[C@@H]2[C@@H](CO)O1)c1ccccc1` was 6.02% [at 8 µM] (inactive).
As for `CO[C@H]1CN(C)C(=O)c2cc(NC(=O)c3cc(C)on3)ccc2OC[C@H](C)N(C(C)=O)C[C@H]1C`, the max activity is -7.95% [at 1.95 µM] (inactive).
Then `O=C(C[C@@H]1C[C@@H]2c3cc(NC(=O)Nc4ccc(C(F)(F)F)cc4)ccc3O[C@@H]2[C@@H](CO)O1)NCC1CC1`, with 20.8% [at 35 µM] (inactive); and `CC(C)[C@@H](C)NC(=O)N(C)C[C@@H]1OCc2ccccc2-c2ccccc2C(=O)N([C@H](C)CO)C[C@H]1C`, with 47.6% [at 35 µM] (inactive).
On to `CO[C@H]1CN(C)C(=O)c2cc(NC(=O)C3CCC3)ccc2OC[C@H](C)N(Cc2ccc(F)cc2)C[C@H]1C`, for which the max activity was 14.5% (inactive).
For `COc1ccc(-c2ccc([C@H]3[C@H](C#N)N(C(=O)NC4CCCCC4)[C@H]3CO)cc2)cc1`, the max activity was 32.4% (inactive).
